From PubChem BioAssay
Glioma ERSR ind = induces the endoplasmic reticulum stress response in human glioma cells. U87-MG GRP78 promoter luciferase reporter, 16 h. Potency, µM, without a hit: at the highest dose activation, usual class: activators. 420,000 tested, 0.02% active. AID 602332; active = well fitted activation curve with a large enough effect; inconclusive = small, poorly fitted or top-dose-only effect; inactive = no such curve, though single readings can be large or run the other way; also: potency is read from the fitted curve at half-maximal effect; series mostly up to about 76 µM; % of control where 0% means no effect; nearly all actives have a fitted effect of over 35% in size
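Stably transfected U87-MG glioma cells carrying a GRP78-based luciferase sensor; 16 h compound incubation. Luminescence end-point read 10 min after Bright-Glo addition at room temperature.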
D1 agonist = agonists of human D1 dopamine receptor; P21728; HEK293 T-REx D1 cells, calcium flux, agonist mode; activation, % at 2 µM; 360,000 tested, 1% active; AID 504660; also: 0% is about no effect
Target sequence (P21728 whole entry, looked up): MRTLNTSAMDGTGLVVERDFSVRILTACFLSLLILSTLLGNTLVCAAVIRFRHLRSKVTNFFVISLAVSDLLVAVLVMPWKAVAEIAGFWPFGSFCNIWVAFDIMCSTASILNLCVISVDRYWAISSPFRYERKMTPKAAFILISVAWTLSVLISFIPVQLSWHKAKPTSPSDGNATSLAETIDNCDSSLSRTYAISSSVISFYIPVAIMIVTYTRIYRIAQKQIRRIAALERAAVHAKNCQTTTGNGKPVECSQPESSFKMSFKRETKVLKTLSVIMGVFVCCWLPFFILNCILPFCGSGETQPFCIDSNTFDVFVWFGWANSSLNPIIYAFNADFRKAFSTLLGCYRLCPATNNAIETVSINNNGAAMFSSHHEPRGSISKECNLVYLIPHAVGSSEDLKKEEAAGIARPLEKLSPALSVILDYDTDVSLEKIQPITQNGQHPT
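Inducible HEK293 T-REx D1 cells, force-coupled to calcium signalling, were plated at 4000 cells/well with tetracycline and held overnight at 30 C. After no-wash calcium dye loading, compound-evoked calcium rise over 180 s flagged agonists.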
D1 PAM = enhances dopamine response at the human D1 receptor; HEK293 TREx D1 cells, calcium flux, dopamine EC20 potentiation; potentiation, % at 10 µM; 360,000 tested, 0.036% active; in the data active = potentiation above about 30%; also: 0% is about no effect
D1 antagonist = human D1 dopamine receptor antagonism; HEK293 TREx D1 cells, calcium flux, dopamine EC80; active compounds read low; 360,000 tested, 3.2% active; activity change, negative = inhibition, % at 10 µM; P21728; in the data active = activity change below about -30%; also: % is scaled to controls: 0 for no effect and ±100 for the full control effect
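HEK293 T-REx cells expressing inducible, force-coupled D1 receptor; no-wash Ca dye, 30–90 min RT. Cmpd → 180 s read at 1 Hz → EC80 DA → 180 s read.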
TRHR agonist = agonists of human TRH receptor; P34981; TRHR cells, calcium flux fluo-8, FDSS agonist mode; activation, % at 2 µM; 360,000 tested, 0.18% active; AID 493084; also: 0% is about no effect
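Agonist-mode FDSS calcium read (Ex 480/Em 530, 1 s cycles) in 1536-well TRHR cells with fluo-8 dye, after 10-cycle baseline and 23 nL compound addition; TRH at EC20 (10 nM final) added afterwards for the enhancer phase.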
TRHR PAM = allosteric enhancers of human TRH receptor | TRHR cells, fluo-8 calcium fluorescence, EC20 TRH enhancement | enhancement, % at 2 µM | 360,000 tested, 0.66% active; in the data active = enhancement above about 30%; also: 0% is about no effect
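TRHR-expressing cells loaded with fluo-8 calcium dye were read kinetically (ex 480/em 530) during compound addition, then stimulated with an EC20 of TRH (10 nM final). Enhancement of the Gq-mediated intracellular calcium response was scored.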
* hit, by the source's call; ? = inconclusive; . = no result shown. Shown are actives, neighbours in structure and some others; about 4% of the full set was active somewhere. Rule as the data show it, unless noted: active = activation above about 30%; inactive = the rest.

SMILES | Glioma ERSR ind | D1 agonist | D1 PAM | D1 antagonist | TRHR agonist | TRHR PAM
CCc1ccc(NS(=O)(=O)c2ccc3c(c2)oc(=O)n3C)cc1 | -1.6% | 20.6 | -13.4 | -33.6* | 1.0 | -8.2
COc1cc(C(=O)Nc2ccc(S(=O)(=O)Nc3cnc4ccccc4n3)cc2)cc(OC)c1OC | 31.6µM* | 6.3 | 2.0 | -8.1 | 0.4 | 8.7
COc1cccc(/C=C/C(=C2/C(=O)N(c3ccccc3)N=C2C)c2ccccc2)c1OC | -6.2% | 2.5 | -6.1 | 2.7 | -1.4 | 3.3
CC(Oc1ccc(C#N)cc1)C(=O)Nc1ccc(-n2cnnn2)cc1 (stereo unspecified) | -4.4% | 54.7* | -7.3 | -15.1 | 6.2 | 21.8
COc1cccc(-n2c(=O)c3c(C)c(C)sc3n(CC(=O)NCCc3ccc(OC)c(OC)c3)c2=O)c1 | . | -0.4 | 0.6 | 8.8 | -1.6 | -4.1
Cc1ccccc1OCCNc1cc(N2CCN(CCO)CC2)ccc1[N+](=O)[O-] | 0.2% | 33.0* | -11.8 | -19.0 | 1.3 | 1.2
CCc1ccccc1NC(=O)COc1cccc(-n2cnnn2)c1 | -2.1% | 43.8* | . | -20.1 | -1.9 | 7.3
COc1ccc(C(C(=O)NCC2CCCO2)N(C(=O)Cn2nnc3ccccc32)c2ccc(NC(C)=O)cc2)c(OC)c1 (stereo unspecified) | -4.9% | 18.1 | -7.2 | -67.1* | 0.6 | -0.3
CCCCN(C)CCCNC(=O)C1CCN(c2nc3ccc(CC)cc3s2)CC1 | -6.9% | 83.7* | 2.8 | -53.0* | 3.1 | -1.2
O=S(=O)(c1ccc(C(F)(F)F)cc1)N1CCN(CCOc2ccccc2)CC1 | 0.7% | 18.5 | -3.5 | -38.8* | 1.1 | 2.2
Cc1cc(N2CCCC2)c(F)cc1/C=C\[N+](=O)[O-] | 1.8% | 399.5* | 22.7 | 14.6 | -0.5 | 0.6
CC1=CCC2C(=O)N(c3ccccc3OC(=O)c3ccccc3F)C(=O)C2C1 (stereo unspecified) | -0.4% | -0.5 | -0.5 | 20.2 | -0.1 | -1.0
COc1cccc(CNc2ccc(F)c([N+](=O)[O-])c2)c1O | 9.9% | 7.6 | -8.5 | -30.8* | 0.6 | -4.4
Clc1ccc(Cl)c(OCCCCNCc2ccccc2)c1 | -10.0% | 80.7* | -6.5 | -58.3* | 2.3 | 3.2
CCCNC(=O)/C=C/c1ccc(C(C)C)cc1 | 8.0% | 0.5 | -0.8 | 3.9 | -0.6 | 35.2*
Cc1nn(CC(=O)NCCc2ccccc2Cl)c(=O)c2nn(-c3ccccc3)c(C)c12 | . | 1.3 | -2.2 | -3.7 | -0.6 | 0.8
O=C(Nc1ccc2c(c1)CCC2)c1cnn2c1NC(=C1CC1)C=C2C(F)F | -1.7% | . | . | . | . | .
O=C(CN1C(=O)C2CC=CCC2C1=O)NCC(=O)Nc1ccc(F)c(F)c1 (stereo unspecified) | -1.9% | 0.9 | -3.9 | -4.8 | 0.1 | 11.6
NS(=O)(=O)c1cccc(NS(=O)(=O)c2ccc3ccccc3c2)c1 | -1.6% | 3.9 | -0.9 | 11.5 | -0.7 | 0.4
CC(C)Nc1nc(NC(C)(C)C)nc(Oc2ccc(=O)n(-c3ccccc3)n2)n1 | 4.2% | 36.8* | 3.2 | 3.6 | 2.9 | 7.3
CN1CCN(C(=S)NC(=O)c2ccccc2Br)CC1 | -2.1% | 3.5 | 3.9 | 19.4 | 0.2 | 9.0
O=C(Nc1ccc(N2CCCC2)c(Cl)c1)c1cccs1 | 0.3% | 4.0 | -5.6 | -31.7* | 0.3 | 0.0
Cc1cc(C)c(NC(=O)Cn2c(=O)nc(-c3ccccc3)c3cc(Cl)ccc32)c(C)c1 | 0.2% | -0.9 | -0.1 | -4.1 | -0.9 | -4.7
O=C(Cn1ncc2c(=O)oc3ccccc3c21)NCc1ccc(Cl)cc1 | -2.1% | 3.2 | -0.7 | 0.3 | 0.5 | 2.0
O=C(NCc1cccnc1)c1cnn(-c2ncc3c(n2)-c2ccccc2CCC3)c1C1CC1 | -3.7% | . | . | . | . | .
O=C1c2cccc3cccc(c23)C(=O)N1c1ccc(O)cc1 | -4.5% | 3.1 | -3.1 | -1.1 | 0.3 | 2.5
O=C(c1ccccc1)C(I)(I)N1CCOCC1 | -1.9% | . | . | . | . | .
COc1ccc(C(CCNCc2ccc(N(C)C)cc2)c2ccccc2OC)cc1 (stereo unspecified) | -1.7% | 5.6 | -9.6 | 11.4 | 0.4 | 1.9
COc1ccc2nc3c(cc2c1)Cn1c-3nc2ccccc2c1=O | -12.2% | . | . | . | . | .
